The text below walks through data of PubChem BioAssay AID953 (National Center for Advancing Translational Sciences (NCATS), 2007).

The test is described as follows: Confirmation Concentration-Response Assay for Agonists of the Thyroid Stimulating Hormone Receptor: Activators of Intracellular cAMP Concentrations in Parental HEK 293. The text has this:
NIH Chemical Genomics Center [NCGC] NIH Molecular Libraries Screening Centers Network [MLSCN] MLSCN Grant: 1 X01 MH080680-01 PI Name: Dr. Marvin Gershengorn NCGC Assay Overview: This cell based assay utilized a cyclic nucleotide gated ion channel (CNG) as a biosensor for cAMP induction. HEK 293 cells stably expressing the modified CNG were purchased from BD biosciences (http://www.atto.com/products/actone/features_benefits.shtml) . Stimulation of cAMP production causes the CNG to open and subsequent membrane depolarization to occur. A fluorescent membrane potential dye (BD biosciences) was utilized to detect cAMP stimulation in cells. The cells were maintained in DMEM medium (Invitrogen) containing 10 % FBS (Hyclone), 100 units/ml Penicillin, 100 ug/ml Streptomycin (Invitrogen), and 250 ug/ml Geneticin (Invitrogen) and 1 ug/ml Puromycin (Invitrogen) at 37C in 5% CO2. […]
NCGC Assay Protocol Summary: High Throughput Screening. […] 23 nl/well compound or control was then added to the assay plates, which were incubated for additional 30 min before reading a Envision fluorescence plate reader (Perkin Elmer) in bottom-read mode for fluorescence intensity (emission at 590 nm). Keywords: cAMP, CNG Ion Channel, quantitative high throughput screening, qHTS, HTS, probe identification, CNG, cAMP, cyclic nucleotide gated ion channel PubChem

This is one part of the list. Records with an inconclusive call do not appear. Calls of active or inactive are those of the source. Calls come from the whole dose curve; as a rule, active = well fitted curve in the direction sought with a large enough effect; inconclusive = small, poorly fitted or top-dose-only effect, or effect the other way, or another doubt; inactive = no such curve, though single readings can be large or run the other way.

With `C=CCN1C(=O)C2(C(C(=O)OCC)=C(N)Oc3c2c(=O)oc2ccccc32)c2ccccc21` (configuration not stated), the outcome was inactive. As for `CCOC(=O)C1=C(C)OC(N)=C(C(=O)OC)C12C(=O)Nc1ccc(Br)cc12` (configuration not stated), the outcome was inactive.
